Inconclusive results are not listed. Activity calls are given as the source filed them. The calls were made as follows, unless noted: active = hit-call score of the fitted dose curve at least 0.9, where 1 is the maximum; inactive = score below 0.9.
Key:
[1] = biological target: Oxysterols receptor LXR-beta (Homo sapiens) (UniProt P55055); assay: ATG_LXRb_TRANS: Attagene TRANS-FACTORIAL HepG2 Assay for human Liver X Receptor beta (LXRb) (AID 2282981; active = hit-call score of the fitted dose curve at least 0.9, where 1 is the maximum); conditions: HepG2 Attagene TRANS GAL4-LXRb reporter, mRNA
In short: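 Gain-of-signal mRNA reporter endpoint, DMSO as negative control. Transiently transfected HepG2 cells carrying the NR-Gal4 chimera and GAL4-UAS reporter units were treated 24 h; transcripts quantified by RT-PCR and capillary electrophoresis fluorescence.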

[2] = biological target: Hepatocyte nuclear factor 4-alpha (Homo sapiens) (UniProt P41235); assay: ATG_HNF4a_TRANS: Attagene TRANS-FACTORIAL HepG2 Assay for human Hepatocyte Nuclear Factor 4 alpha (HNF4a) (AID 2282982; active = hit-call score of the fitted dose curve at least 0.9, where 1 is the maximum); conditions: HepG2 HNF4a transactivation reporter, mRNA readout
In short: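 Gain-of-signal mRNA induction, relative to DMSO vehicle, was read after 24 h compound treatment of HepG2 cells bearing transfected GAL4-UAS reporters. Detection used RT-PCR, 6-FAM primer extension and capillary electrophoresis.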

[3] = ATG_M_06_TRANS: Attagene TRANS-FACTORIAL HepG2 Assay for M06 Transcription Factor (Internal Marker) (AID 2282983; active = hit-call score of the fitted dose curve at least 0.9, where 1 is the maximum); conditions: HepG2 Attagene TRANS M06 internal marker reporter
In short: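 Transfect HepG2 with MRTUs → dose compounds 24 h → isolate RNA, oligo(dT) RT → PCR with reporter primers → 6-FAM primer extension → HpaI digest → CE fragment analysis. Positive direction vs DMSO.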

[4] = biological target: Nuclear receptor subfamily 4 group A member 2 (Homo sapiens) (UniProt P43354); assay: ATG_NURR1_TRANS: Attagene TRANS-FACTORIAL HepG2 Assay for human Nuclear Receptor Related Protein 1 (NURR1) (AID 2282985; active = hit-call score of the fitted dose curve at least 0.9, where 1 is the maximum); conditions: HepG2 Attagene TRANS reporter, mRNA readout
In short: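 HepG2 / transient MRTU transfection / 24 h compound exposure / RT-PCR + CE fluorescence of reporter mRNA / gain-of-signal vs DMSO.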

[5] = biological target: Transcriptional activator Myb (Homo sapiens) (UniProt P10242); assay: ATG_Myb_CIS: Attagene CIS-FACTORIAL HepG2 Assay for human Myeloblastosis (Myb) Proto-Oncogene Transcription Factor (AID 2282986); conditions: HepG2 Attagene CIS-FACTORIAL Myb reporter transcription; actives raise or lower the signal
In short: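 Transiently transfected HepG2 cells, treated 24 h. Reporter mRNA quantified by RT-PCR/capillary electrophoresis; bidirectional fit relative to DMSO.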

[6] = biological target: Nuclear respiratory factor 1 (Homo sapiens) (UniProt Q16656); assay: ATG_NRF1_CIS: Attagene CIS-FACTORIAL HepG2 Assay for human Nuclear Respiratory Factor 1 (NRF1) Orphan Gene (AID 2282987); conditions: HepG2 NRF1 cis-element reporter, Attagene multiplex; actives raise or lower the signal
In short: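 Cells (HepG2, transient MRTU transfection) are exposed to compound for 24 h, then RNA isolated and reporter mRNA amplified and fluorescently labelled. Fragments are separated by capillary electrophoresis; signal change is fitted bidirectionally relative to DMSO.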

[7] = ATG_NFI_CIS: Attagene CIS-FACTORIAL HepG2 Assay for human Nuclear Factor I (NFI) (AID 2282989); conditions: HepG2 cis-regulatory reporter, NFI response element transcription; actives raise or lower the signal
In short: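 HepG2 cells transiently transfected with cis-element-driven multiplexed reporter transcription units, dosed for 24 h. Reporter mRNA quantified by RT-PCR, fluorescent labelling, HpaI digestion and capillary electrophoresis; bidirectional fit versus DMSO baseline.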

[8] = biological target: Myc proto-oncogene protein (Homo sapiens) (UniProt P01106); assay: ATG_Myc_CIS: Attagene CIS-FACTORIAL HepG2 Assay for human Myelocytomatosis (Myc) Proto-Oncogene Transcription Factor (AID 2282990); conditions: HepG2, Attagene cis-reporter transcription factor activity; actives raise or lower the signal
In short: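 Read-out: fluorescent reporter mRNA fragments resolved by capillary electrophoresis after RT-PCR. Human HepG2 liver cells carried transfected cis-element reporter units and were dosed for 24 h. Gain or loss of signal fitted relative to DMSO baseline.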

[9] = ATG_NF_kB_CIS: Attagene CIS-FACTORIAL HepG2 Assay for human Nuclear Factor Kappa B (NF-kB) (AID 2282991); conditions: HepG2 Attagene cis-factorial NF-kB reporter mRNA; actives raise or lower the signal
In short: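 Measures mRNA induction of an NF-kB-responsive cis-element reporter in HepG2 cells transfected with multiple reporter units, sampled 24 h post-dosing; quantified by fluorescence after RT-PCR and capillary electrophoresis, fitted for activation or inhibition against DMSO.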

[10] = ATG_NRF2_ARE_CIS: Attagene CIS-FACTORIAL HepG2 Assay for human Nuclear Factor Erythroid 2 Related Factor 2 (NFR2) response to Antioxidant Response Elements (ARE) (AID 2282992); conditions: HepG2 Attagene ARE/NRF2 reporter, transcription factor activity; actives raise or lower the signal;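 as to AC50: reporter mRNA level measured by RT-PCR and capillary electrophoresis fluorescence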
In short: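 Multiplexed reporter mRNA profiling in HepG2 after a 24 h chemical exposure. Curves fitted in both directions relative to DMSO negative control.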

[11] = ATG_Oct_MLP_CIS: Attagene CIS-FACTORIAL HepG2 Assay for human Octamer-Binding Transcription Factor (Oct) (AID 2282993); conditions: HepG2 Attagene cis-factorial Oct reporter, mRNA; actives raise or lower the signal
In short: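 HepG2 cells transiently transfected with cis-promoter-driven multiplexed reporter transcription units, dosed for 24 h. Reporter mRNA quantified by RT-PCR, fluorescent labelling, HpaI digestion and capillary electrophoresis; bidirectional fits versus DMSO baseline.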

[12] = BSK_3C_TissueFactor: BioMAP Diversity Plus: 3C Assay for Tissue Factor Biomarker Activity (AID 2282997); conditions: BioMAP 3C HUVEC, tissue factor biomarker readout; actives raise or lower the signal
In short: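 ELISA read-out of Tissue Factor levels on human umbilical vein endothelium collected 24 h after chemical dosing. Gain or loss of signal was fitted relative to DMSO.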

[13] = BSK_3C_uPAR: BioMAP Diversity Plus: 3C Assay for Urokinase-type plasminogen activator receptor (uPAR) Biomarker Activity (AID 2282998); conditions: BioMAP 3C HUVEC, uPAR biomarker ELISA; actives raise or lower the signal
In short: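 Human umbilical vein endothelial primary cells were exposed to test chemical for 24 h. Cell-surface uPAR was then quantified by ELISA, and responses were fitted bidirectionally against DMSO as negative control and baseline.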

[14] = BSK_4H_Eotaxin3: BioMAP Diversity Plus: 4H Assay for Eotaxin 3 Biomarker Activity (AID 2283000); conditions: primary human endothelial cells (HUVEC); actives raise or lower the signal
In short: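 Chemicals were added to human umbilical vein endothelium cultures, and Eotaxin-3 was quantified by ELISA at 24 h. Values were derived by bidirectional fitting with DMSO serving as negative control and activity baseline.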

[15] = biological target: human Peroxisome Proliferator-activated Receptor alpha (PPARa), PPARA (gene 5465) (UniProt Q07869); assay: ATG_PPARa_TRANS: Attagene TRANS-FACTORIAL HepG2 Assay for human Peroxisome Proliferator-activated Receptor alpha (PPARa) (AID 2283001; active = hit-call score of the fitted dose curve at least 0.9, where 1 is the maximum;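 as to AC50: potency for gain of reporter signal over DMSO so agonist or activator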)
In short: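 Measures transcriptional activity of an exogenous chimeric PPARa-Gal4 protein in transiently transfected HepG2 cells after 24 h dosing. Reporter mRNA quantified via RT-PCR and capillary electrophoresis; DMSO served as negative control.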

[16] = BSK_3C_VCAM1: BioMAP Diversity Plus: 3C Assay for Vascular cell adhesion molecule 1 (VCAM1) Biomarker Activity (AID 2282999); conditions: BioMAP 3C HUVEC, VCAM1 ELISA, cytokine-stimulated; actives raise or lower the signal
In short: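 Human umbilical vein endothelial cells (3C system), biomarker read by ELISA 24 h after dosing; bidirectional fit against DMSO baseline. Cytotoxicity tracked by SRB total-protein staining in parallel cultures at biomarker time.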

[17] = ATG_M_32_TRANS: Attagene TRANS-FACTORIAL HepG2 Assay for M32 Transcription Factor (Internal Marker) (AID 2282984; active = hit-call score of the fitted dose curve at least 0.9, where 1 is the maximum;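 also: transcript level of a background control reporter unit measured by RT-PCR and capillary electrophoresis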); conditions: HepG2 Attagene TRANS M32 internal marker reporter
In short: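 Capillary electrophoresis of 6-FAM-labelled reporter fragments gives the signal; data fitted for gain over DMSO negative control. Source: HepG2 cells bearing transient multiple reporter transcription units, 24 h exposure.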

[18] = biological target: Cellular tumor antigen p53 (Homo sapiens) (UniProt P04637); assay: ATG_p53_CIS: Attagene CIS-FACTORIAL HepG2 Assay for human p53 Transcription Factor (AID 2282994); conditions: HepG2 p53 cis-element reporter, Attagene mRNA; actives raise or lower the signal
In short: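 Multiplexed reporter mRNA assay in human HepG2 liver cells; cis-regulated units report endogenous factor activity. Values come from bidirectional curve fitting against DMSO negative control after 24 h treatment.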

Measured: AC50

Sequence of Hepatocyte nuclear factor 4-alpha (Homo sapiens) (P41235 whole entry, looked up, the tested form may be a part): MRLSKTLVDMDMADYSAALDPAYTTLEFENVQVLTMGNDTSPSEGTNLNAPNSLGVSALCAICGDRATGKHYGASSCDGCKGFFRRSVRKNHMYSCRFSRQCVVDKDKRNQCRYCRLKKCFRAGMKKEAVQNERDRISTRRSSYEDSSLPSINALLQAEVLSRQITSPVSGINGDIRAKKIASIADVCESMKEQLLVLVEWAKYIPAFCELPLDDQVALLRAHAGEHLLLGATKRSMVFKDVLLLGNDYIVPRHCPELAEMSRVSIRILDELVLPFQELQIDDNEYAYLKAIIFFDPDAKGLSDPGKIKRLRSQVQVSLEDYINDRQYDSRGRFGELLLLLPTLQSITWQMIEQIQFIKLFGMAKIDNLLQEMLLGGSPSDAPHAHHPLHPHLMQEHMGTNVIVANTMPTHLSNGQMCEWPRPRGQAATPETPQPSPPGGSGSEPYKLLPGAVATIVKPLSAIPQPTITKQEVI
Sequence of human Peroxisome Proliferator-activated Receptor alpha (PPARa), PPARA (gene 5465) (Q07869 whole entry, looked up, the tested form may be a part): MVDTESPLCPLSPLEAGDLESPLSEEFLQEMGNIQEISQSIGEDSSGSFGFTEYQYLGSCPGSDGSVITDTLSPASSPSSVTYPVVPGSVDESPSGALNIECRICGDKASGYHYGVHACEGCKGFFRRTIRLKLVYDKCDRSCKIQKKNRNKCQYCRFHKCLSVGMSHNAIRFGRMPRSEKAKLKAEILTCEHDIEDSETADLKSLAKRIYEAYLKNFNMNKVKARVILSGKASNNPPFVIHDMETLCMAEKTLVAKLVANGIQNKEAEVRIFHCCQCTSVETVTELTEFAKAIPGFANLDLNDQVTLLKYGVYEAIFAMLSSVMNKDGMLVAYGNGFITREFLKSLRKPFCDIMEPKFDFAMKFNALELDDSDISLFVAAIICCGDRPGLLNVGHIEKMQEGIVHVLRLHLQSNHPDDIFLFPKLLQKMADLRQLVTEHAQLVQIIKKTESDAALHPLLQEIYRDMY
Sequence of Cellular tumor antigen p53 (Homo sapiens) (P04637 whole entry, looked up): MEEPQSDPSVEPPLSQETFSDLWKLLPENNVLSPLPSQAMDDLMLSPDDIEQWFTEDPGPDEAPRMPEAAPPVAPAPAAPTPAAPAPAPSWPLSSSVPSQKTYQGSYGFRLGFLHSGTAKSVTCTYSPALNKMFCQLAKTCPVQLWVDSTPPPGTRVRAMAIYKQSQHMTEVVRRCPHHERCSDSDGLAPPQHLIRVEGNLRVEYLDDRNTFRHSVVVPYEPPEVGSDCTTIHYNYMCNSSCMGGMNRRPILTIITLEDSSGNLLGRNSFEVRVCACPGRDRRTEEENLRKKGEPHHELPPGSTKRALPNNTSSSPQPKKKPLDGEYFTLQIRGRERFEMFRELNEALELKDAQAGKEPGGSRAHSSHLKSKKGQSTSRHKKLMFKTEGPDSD
Sequence of Transcriptional activator Myb (Homo sapiens) (P10242 whole entry, looked up): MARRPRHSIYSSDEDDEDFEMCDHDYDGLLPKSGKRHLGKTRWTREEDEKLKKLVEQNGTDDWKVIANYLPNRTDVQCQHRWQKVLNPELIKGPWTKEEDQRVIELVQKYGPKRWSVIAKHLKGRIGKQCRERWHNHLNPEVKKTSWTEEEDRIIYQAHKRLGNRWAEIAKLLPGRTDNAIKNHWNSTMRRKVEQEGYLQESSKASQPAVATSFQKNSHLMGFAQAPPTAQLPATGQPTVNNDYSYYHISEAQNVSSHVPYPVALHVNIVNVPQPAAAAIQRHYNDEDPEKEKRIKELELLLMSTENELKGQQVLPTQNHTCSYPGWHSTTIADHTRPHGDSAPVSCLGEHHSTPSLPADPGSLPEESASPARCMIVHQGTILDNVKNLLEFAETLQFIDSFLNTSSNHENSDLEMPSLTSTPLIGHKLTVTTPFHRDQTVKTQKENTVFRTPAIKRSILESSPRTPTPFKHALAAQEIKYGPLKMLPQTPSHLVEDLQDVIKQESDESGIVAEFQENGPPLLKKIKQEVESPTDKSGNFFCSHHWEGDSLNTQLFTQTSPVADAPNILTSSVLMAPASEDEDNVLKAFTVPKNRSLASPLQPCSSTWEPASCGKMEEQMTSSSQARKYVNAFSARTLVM
Sequence of Oxysterols receptor LXR-beta (Homo sapiens) (P55055 whole entry, looked up, the tested form may be a part): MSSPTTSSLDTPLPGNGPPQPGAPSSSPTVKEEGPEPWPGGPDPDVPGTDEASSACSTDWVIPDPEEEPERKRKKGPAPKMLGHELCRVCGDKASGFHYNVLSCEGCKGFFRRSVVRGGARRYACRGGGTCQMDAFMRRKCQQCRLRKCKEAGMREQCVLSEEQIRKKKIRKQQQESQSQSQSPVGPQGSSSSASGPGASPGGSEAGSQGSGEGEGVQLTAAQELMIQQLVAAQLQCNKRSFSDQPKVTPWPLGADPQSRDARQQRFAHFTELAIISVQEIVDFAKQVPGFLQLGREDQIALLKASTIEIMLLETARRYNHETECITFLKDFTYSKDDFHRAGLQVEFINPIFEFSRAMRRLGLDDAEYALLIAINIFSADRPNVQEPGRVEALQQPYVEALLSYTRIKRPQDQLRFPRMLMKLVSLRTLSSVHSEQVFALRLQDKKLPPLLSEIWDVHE
Sequence of Myc proto-oncogene protein (Homo sapiens) (P01106 whole entry, looked up, the tested form may be a part): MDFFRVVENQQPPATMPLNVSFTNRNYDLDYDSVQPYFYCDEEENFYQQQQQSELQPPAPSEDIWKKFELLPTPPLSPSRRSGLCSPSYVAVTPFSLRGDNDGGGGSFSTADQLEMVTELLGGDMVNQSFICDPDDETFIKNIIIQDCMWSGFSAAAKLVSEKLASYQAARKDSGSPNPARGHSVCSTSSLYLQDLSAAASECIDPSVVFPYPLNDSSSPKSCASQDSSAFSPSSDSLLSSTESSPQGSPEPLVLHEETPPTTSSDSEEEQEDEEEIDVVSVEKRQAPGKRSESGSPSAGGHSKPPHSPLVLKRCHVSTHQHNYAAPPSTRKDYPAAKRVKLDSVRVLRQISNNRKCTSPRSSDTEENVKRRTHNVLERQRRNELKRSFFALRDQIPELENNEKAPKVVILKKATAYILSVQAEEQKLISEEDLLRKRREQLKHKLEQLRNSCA
Sequence of Nuclear receptor subfamily 4 group A member 2 (Homo sapiens) (P43354 whole entry, looked up): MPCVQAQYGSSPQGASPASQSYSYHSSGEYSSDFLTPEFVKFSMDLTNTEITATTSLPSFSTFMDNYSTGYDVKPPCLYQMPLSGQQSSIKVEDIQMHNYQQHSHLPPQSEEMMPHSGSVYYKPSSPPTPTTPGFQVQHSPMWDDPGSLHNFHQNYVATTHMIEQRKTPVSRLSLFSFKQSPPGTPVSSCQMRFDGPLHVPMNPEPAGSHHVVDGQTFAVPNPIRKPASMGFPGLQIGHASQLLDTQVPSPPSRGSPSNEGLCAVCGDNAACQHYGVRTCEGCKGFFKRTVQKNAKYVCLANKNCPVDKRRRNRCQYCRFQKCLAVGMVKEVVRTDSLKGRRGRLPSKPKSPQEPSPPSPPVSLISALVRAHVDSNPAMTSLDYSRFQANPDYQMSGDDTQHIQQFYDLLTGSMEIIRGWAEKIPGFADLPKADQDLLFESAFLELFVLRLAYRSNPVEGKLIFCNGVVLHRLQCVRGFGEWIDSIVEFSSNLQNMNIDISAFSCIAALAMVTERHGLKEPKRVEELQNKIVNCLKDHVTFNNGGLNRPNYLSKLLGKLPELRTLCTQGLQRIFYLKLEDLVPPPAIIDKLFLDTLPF
Sequence of Nuclear respiratory factor 1 (Homo sapiens) (Q16656 whole entry, looked up, the tested form may be a part): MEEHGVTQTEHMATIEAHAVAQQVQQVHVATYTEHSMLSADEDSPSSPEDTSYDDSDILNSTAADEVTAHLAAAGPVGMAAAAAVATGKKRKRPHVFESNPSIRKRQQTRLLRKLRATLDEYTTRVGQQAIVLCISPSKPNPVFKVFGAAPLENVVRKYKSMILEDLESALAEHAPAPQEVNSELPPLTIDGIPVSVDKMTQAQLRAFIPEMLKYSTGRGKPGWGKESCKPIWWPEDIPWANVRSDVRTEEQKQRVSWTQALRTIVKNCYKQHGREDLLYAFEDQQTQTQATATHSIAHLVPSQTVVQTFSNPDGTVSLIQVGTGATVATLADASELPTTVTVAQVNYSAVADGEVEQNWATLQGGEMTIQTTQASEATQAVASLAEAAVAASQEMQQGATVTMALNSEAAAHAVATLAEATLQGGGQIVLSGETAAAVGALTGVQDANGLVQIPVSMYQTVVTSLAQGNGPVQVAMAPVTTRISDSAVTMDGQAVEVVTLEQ

C1N2CN3CN1CN(C2)C3
inactive: [1] | [2] | [3] | [4] | [5] | [6] | [7] | [8] | [9] | [10] | [11] | [12] | [13] | [14] | [15]

CC(=O)OCCC(C)C
inactive: [1] | [3] | [4] | [5] | [6] | [7] | [8] | [10] | [11] | [12] | [13] | [16] | [15]

O=C1OC(=O)C2C3C=CC(C3)C12 (configuration not stated)
inactive: [2] | [17] | [5] | [6] | [7] | [8] | [10] | [11] | [12] | [13] | [15]

CCn1nc(Cc2ccccc2)cc1C1CCN(C[C@H]2C[C@H](N(C)[C@@H](C(=O)O)C(C)C)C[C@@H]2c2cccc(F)c2)CC1
inactive: [5] | [6] | [7] | [8] | [11] | [12] | [13] | [14]
active: [9] 38.2 µM | [10] 51.5 µM | [18] 100 µM

Nc1ccc(Nc2ccccc2)cc1
active: [10] 47.1 µM | [11] 32 µM | [12] 0.903 µM | [14] 3.97 µM
inactive: [1] | [2] | [4] | [5] | [6] | [7] | [8] | [9] | [13] | [15]

CC[C@H]1OC(=O)[C@H](C)[C@@H](O[C@H]2C[C@@](C)(OC)[C@@H](O)[C@H](C)O2)[C@H](C)[C@@H](O[C@@H]2O[C@H](C)C[C@H](N(C)C)[C@H]2O)[C@](C)(O)C[C@@H](C)C(=O)[C@H](C)[C@@H](O)[C@]1(C)O
inactive: [1] | [3] | [17] | [5] | [6] | [7] | [8] | [9] | [10] | [11] | [12] | [13] | [16] | [14] | [15]

CC(C)=CCCC(C)CCO (configuration not stated)
inactive: [2] | [3] | [17] | [5] | [6] | [7] | [8] | [9] | [11] | [18] | [12] | [13] | [16] | [14]
active: [10] 134 µM | [15] 65.5 µM

C=CCCCCCCCCC(=O)O
active: [15] 26.7 µM
inactive: [1] | [17] | [4] | [5] | [6] | [7] | [8] | [9] | [10] | [11] | [12] | [13] | [14]

On1ccccc1=S
active: [9] 10.2 µM | [10] 12.2 µM | [12] 18.6 µM | [13] 28.4 µM | [16] 24.7 µM
inactive: [2] | [3] | [17] | [5] | [6] | [7] | [8] | [11] | [18]

CC(C)CCCCCCOC(=O)c1ccc(C(=O)OCCCCCCC(C)C)c(C(=O)OCCCCCCC(C)C)c1
inactive: [3] | [5] | [6] | [7] | [8] | [10] | [11] | [12] | [13] | [16]

Cn1c(=O)c2c(ncn2C)n(C)c1=O
inactive: [2] | [17] | [4] | [5] | [6] | [7] | [8] | [10] | [11] | [18] | [12] | [13] | [16] | [14]

Reference: PubChem BioAssay (EPA / NIEHS)
